38 molecules from PubChem BioAssay (EPA / NIEHS) can be followed below.

Where “and” joins values, the source holds several entries; their conditions need not be identical. Equal values may be shown once. Calls of active or inactive are those of the source. Rule for the calls: active = hit-call score of the fitted dose curve at least 0.9, where 1 is the maximum; inactive = score below 0.9.

The assay can be described thus: ATG_CRE_CIS: Attagene CIS-FACTORIAL HepG2 Assay for human cAMP Responsive Element (CRE) binding protein 3 (AID 2282926). The note with it: HepG2 CRE cis-reporter, Attagene multiplexed mRNA; actives raise or lower the signal. Summed up: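 HepG2 cells transiently transfected with a multiplexed reporter library (CRE-driven unit among them) were dosed for 24 h. Reporter mRNA was quantified by RT-PCR, fluorescent labelling, HpaI digestion and capillary electrophoresis, with bidirectional fitting against DMSO baseline.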
Regarding `CC1=CC(=O)/C(=C(/C)O)C(=O)O1`, the molecule was classed as inactive.
As for `Cc1oc2c(NC(=O)c3c(Cl)cccc3Cl)cccc2c1C(C)(C)O`, the result was inactive.
The same measure, in the same setting: for `CCCCCCCCCC(=O)O` the value was “inactive”.
Regarding `COc1ccc2cc(S(=O)(=O)N[C@H](CC(=O)N[C@H](Cc3ccc(CN4[C@H](C)CCC[C@@H]4C)cc3)C(=O)N(C)C(C)C)c3ccc4c(c3)OCO4)ccc2c1`, the half-maximal activity concentration (AC50) is 15.4 µM (active).
Consider `c1ccc2n[nH]nc2c1`, for which the result was inactive.
For the molecule `CN1C(=O)CC[C@H]1c1cccnc1`, the result was inactive.
As to `O=C(O)Cn1c(=O)n(Cc2ccc(Br)cc2F)c(=O)c2ccc(Cl)cc21`, the outcome was inactive.
On the same count and under the same terms, in the case of `CCCCCCCCCCCCO` it was “inactive”.
Regarding `COc1cc(C(=O)NC2CCN(C)CC2)ccc1Nc1ncc2c(n1)N(C1CCCC1)CC(F)(F)C(=O)N2C`, the AC50 was 0.933 µM (active).
As to `O=C(OCCCCCCOC(=O)c1ccccc1)c1ccccc1`, the molecule was classed as inactive.
`CC(C)(C)c1csc(-c2cc3cc(OCc4ccccc4CC(=O)O)ccc3o2)n1`: the AC50 is 54.3 µM (active).
Regarding `O=C=NCCCCCCN=C=O`, the call was inactive.
For `O=C1c2ccccc2C(=O)N1CCc1noc(-c2ccc(CN3CCCCCC3)s2)n1`, the molecule was classed as inactive.
Take `CCCCCCCCCCCC[N+](C)(C)C`: the molecule was called inactive.
Consider `CC(=O)N1CCN(c2ccc(OC[C@H]3CO[C@](Cn4ccnc4)(c4ccc(Cl)cc4Cl)O3)cc2)CC1`, for which the concentration at half-maximal activity (AC50) was 20.7 µM (active).
On the same count and under the same terms, for `NCc1cccc(C2CCN(C(=O)c3ccc(C#Cc4ccccc4F)o3)CC2)c1` the value was 11 µM (active).
As to `O=C1O[C@H]([C@@H](O)CO)C(O)=C1O`, the outcome was inactive.
With `Cc1occc1C(=O)Nc1ccc(C(=O)N2CCC(F)(F)/C(=C\C(=O)N3CCC(N4CCCCC4)CC3)c3ccccc32)cc1`, the molecule was classed as inactive.
As to `CC(C)(C)c1cc(/C=C2\SC(N)=NC2=O)cc(C(C)(C)C)c1O`, the AC50 was 18.9 µM (active).
Regarding `CCCC(=O)OCCC(C)C`, the molecule was called inactive.
Still for that read-out and setting: in the case of `Cc1ncc(CO)c(CO)c1O` it was “inactive”; in that of `CCN(CC)C(=O)c1cc(S(=O)(=O)Cc2ccccc2)c(N2CCC(c3ccccc3)CC2)cc1N(CC)CCN(C)C`, “inactive”.
Take `CCCCOC(=O)CC(CC(=O)OCCCC)(OC(C)=O)C(=O)OCCCC`: the molecule was classed as inactive.
The same measure, in the same setting: in the case of `Cc1ccc2oc(CN(Cc3ccccc3)C(=O)Nc3c(F)cc(F)cc3F)c(-c3ccc(Cl)cc3)c2c1` it was “inactive”; in that of `CCCCCCCCOC(=O)c1cc(O)c(O)c(O)c1`, “inactive”.
On to `O=c1[nH]sc2ccccc12`, for which the AC50 is 45.4 µM (active).
For `CCCCCCCCOc1ccc(C(=O)c2ccccc2)c(O)c1`, the call was inactive.
Regarding `CN1C(=O)N(c2ccccc2Br)Cc2cnc(Nc3ccc4c(c3)OCC(CO)O4)nc21` (stereo not drawn), the AC50 was 5.78 µM (active).
As for `Clc1ccccc1C(c1ccccc1)(c1ccccc1)n1ccnc1`, the result was inactive.
As to `CC(O)CC(C)(C)O` (stereo not drawn), the call was inactive.
For the molecule `CCOC(=O)O[C@H](C)OC(=O)c1ccc2c(c1)cc(C(=O)NC1CCN(C(C)C)CC1)n2Cc1cc(-c2ccc(Cl)s2)on1`, the result was inactive.
On the same count and under the same terms, in the case of `O=CCCCC=O` it was “inactive”.
For `CC(C)(c1cc(Br)c(O)c(Br)c1)c1cc(Br)c(O)c(Br)c1`, the AC50 was 46 µM (active) and 44.2 µM (active).
Regarding `Cc1cccc2ccccc12`, the molecule was called inactive.
`CC(C)(O)c1ccc(CNC(=O)c2cccnc2Oc2ccc3nonc3c2)cc1`: the call was inactive.
Take `CCO[Si](CCCNC(N)=O)(OCC)OCC`: the outcome was inactive.
In the case of `C[C@]12CC[C@@H]3c4ccc(O)cc4CC[C@H]3[C@@H]1CCC2=O`, the call was inactive.
On the same count and under the same terms, in the case of `COc1cccc([C@H](O)C2CCN(CCc3ccc(F)cc3)CC2)c1OC` it was “inactive”.

One may read the AC50 as the concentration at which the activity in the assay is half-maximal.
